Measurements as given in PubChem BioAssay AID1159580 (chemical genetic matrix, 2015).
Where “and” joins values, the source holds several entries; their conditions need not be identical. Identical values can stand only once. Among all 5,500 compounds or so, about 2,000 (36%) were called active. Another 18% or so got no clear call; they are omitted. No stated cut-off is given here; in the data, active means normalized growth mostly below about 0.91 (no sharp cut-off); inconclusive means no clear call, values can overlap the other calls; inactive means mostly above about 0.92. The list shows a part of the results.

Test: chemical genetic growth profiling, strain panel (AID 1159580);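 further: tested at 20 µM; growth read once vehicle control cultures reached saturation at 30 °C; 1 = growth at the plate median or of vehicle wells; lower values mean less growth of the strain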
Settings: S. cerevisiae deletion strains, growth OD
[1] = locus YGR078C, strain PAC10, active compounds read low
[2] = locus YMR307W, strain GAS1, active compounds read low
[3] = locus YNL153C, strain GIM3, active compounds read low

Measured: normalized growth

N.N.N.N.N.N.N.N.N.N.N.N.N.N.O.O.[Ru+4].[Ru+5].[Ru+5]
active: locus YAL040C, strain CLN3, active compounds read low 0.206 | locus YDR363W, strain ESC2, active compounds read low 0.323 | locus YER002W, strain NOP16, active compounds read low 0.155 | [1] 0.158 | locus YGR229C, strain SMI1, active compounds read low 0.151 | locus YJR075W, strain HOC1, active compounds read low 0.115 | [2] 0.218 | locus YNL128W, strain TEP1, active compounds read low 0.194 | [3] 0.193 | locus YNL175C, strain NOP13, active compounds read low 0.175 | locus YNL197C, strain WHI3, active compounds read low 0.154 | locus YNL224C, strain SQS1, active compounds read low 0.173 | locus YOR083W, strain WHI5 (second series), active compounds read low 0.167
inactive: locus YMR263W, strain SAP30, active compounds read low 0.993

CCN(CC)CCOC(=O)C(Cc1cccc2ccccc12)CC1CCCO1 (centres undefined)
inactive: locus YAL013W, strain DEP1, active compounds read low 1.03 | locus YAL021C, strain ccr4, active compounds read low 1 | locus YAL026C, strain drs2, active compounds read low 1.01 | locus YAL030W, strain snc1, active compounds read low 0.998 | locus YBL061C, strain skt5, active compounds read low 1.01 | locus YBR009C, strain hhf1, active compounds read low 1.01 | locus YBR021W, strain FUR4, active compounds read low 1.02 | locus YBR023C, strain chs3, active compounds read low 1.01 | locus YBR171W, strain sec66, active compounds read low 1.02 | locus YBR229C, strain ROT2, active compounds read low 1 | locus YBR231C, strain swc5, active compounds read low 0.995 | locus YBR279W, strain paf1, active compounds read low 1.01 | locus YCL011C, strain gbp2, active compounds read low 1.01 | locus YCL016C, strain dcc1, active compounds read low 1.01 | locus YCL029C, strain bik1, active compounds read low 1.01 | locus YCL061C, strain MRC1, active compounds read low 1.01 | locus YCL069W, strain vba3, active compounds read low 1.01 | locus YCR088W, strain abp1, active compounds read low 1 | locus YDL005C, strain med2, active compounds read low 1.01 | locus YDL035C, strain GPR1, active compounds read low 1.02 | locus YDL040C, strain nat1, active compounds read low 1.01 | locus YDL074C, strain BRE1, active compounds read low 1.02 | locus YDL101C, strain DUN1, active compounds read low 1 | locus YDL134C, strain PPH21, active compounds read low 1.01 | locus YDL185W, strain tfp1, active compounds read low 1.01 | locus YDL192W, strain arf1, active compounds read low 1.01 | locus YDR001C, strain nth1, active compounds read low 1.01 | locus YDR069C, strain doa4, active compounds read low 1.02 | locus YDR101C, strain arx1, active compounds read low 1.02 | locus YDR137W, strain rgp1, active compounds read low 1.07 | locus YDR159W, strain sac3, active compounds read low 1.02 | locus YDR162C, strain NBP2, active compounds read low 1.02 | locus YDR195W, strain ref2 0.996 | locus YDR297W, strain sur2, active compounds read low 1.01 | locus YDR318W, strain mcm21, active compounds read low 1 | locus YDR334W, strain swr1, active compounds read low 1.01 | locus YDR335W, strain msn5, active compounds read low 1.01 | locus YDR388W, active compounds read low 1.01 | locus YDR392W, strain spt3, active compounds read low 1.01 | locus YDR502C, strain sam2, active compounds read low 1.01 | locus YEL003W, strain gim4, active compounds read low 1.01 | locus YEL037C, strain rad23, active compounds read low 1.01 | locus YEL061C, strain CIN8 (second series), active compounds read low 1.01 | locus YEL061C, strain CIN8, active compounds read low 1.01 | locus YER015W, strain faa2, active compounds read low 1.01 | locus YER016W, strain bim1, active compounds read low 1.01 | locus YER110C, active compounds read low 0.99 | locus YER111C, strain swi4, active compounds read low 1.01 | locus YER155C, strain BEM2 (second series), active compounds read low 1.01 | locus YER155C, strain BEM2, active compounds read low 1 | locus YER167W, strain BCK2, active compounds read low 1.01 | locus YFR010W, strain ubp6, active compounds read low 1.02 | locus YGL078C, strain dbp3, active compounds read low 1.02 | locus YGL086W, strain mad1, active compounds read low 1.01 | locus YGL167C, strain pmr1, active compounds read low 1.01 | locus YGL173C, strain kem1, active compounds read low 1.01 | locus YGL227W, strain vid30, active compounds read low 1 | locus YGL240W, strain doc1, active compounds read low 1.01 | locus YGL248W, strain PDE1, active compounds read low 1.01 | locus YGL253W, strain hxk2, active compounds read low 1.01 | [1] 1.03 | locus YGR135W, strain pre9, active compounds read low 0.998 | locus YGR252W, strain gcn5, active compounds read low 1.02 | locus YHR013C, strain ard1, active compounds read low 1.01 | locus YHR027C, strain rpn1, active compounds read low 1.01 | locus YHR030C, strain SLT2, active compounds read low 1.01 and 0.997 | locus YHR079C, strain IRE1 (second series), active compounds read low 1 | locus YHR079C, strain IRE1, active compounds read low 0.985 | locus YHR094C, strain hxt1, active compounds read low 0.997 | locus YHR129C, strain ARP1, active compounds read low 1.01 | locus YHR142W, strain chs7, active compounds read low 1.02 | locus YHR200W, strain rpn10, active compounds read low 1.01 | locus YIL066C, strain RNR3, active compounds read low 1.03 | locus YIL073C, strain SPO22, active compounds read low 1.08 | locus YIL125W, strain kgd1, active compounds read low 1 | locus YIR030C, strain dcg1, active compounds read low 1.01 | locus YJL092W, strain hpr5, active compounds read low 1.01 | locus YJL095W, strain BCK1 (second series), active compounds read low 1 | locus YJL095W, strain BCK1, active compounds read low 1.03 and 0.993 | locus YJL115W, strain asf1, active compounds read low 1 | locus YJL129C, strain trk1, active compounds read low 0.998 | locus YJL134W, strain LCB3, active compounds read low 1 | locus YJL154C, strain vps35, active compounds read low 1.01 | locus YJL164C, strain tpk1, active compounds read low 1.01 | locus YJL166W, strain qcr8, active compounds read low 1 | locus YJL168C, strain set2, active compounds read low 0.998 | locus YJL187C, strain SWE1 (second series), active compounds read low 1.02 | locus YJL187C, strain SWE1, active compounds read low 1.01 | locus YJR043C, strain POL32, active compounds read low 1.02 | locus YJR066W, strain TOR1, active compounds read low 0.95 | locus YKL009W, strain mrt4, active compounds read low 0.989 | locus YKL068W, active compounds read low 1 | locus YKL085W, strain MDH1 (second series), active compounds read low 1 | locus YKL085W, strain MDH1, active compounds read low 1 | locus YKL160W, strain elf1, active compounds read low 1 | locus YKR001C, strain vps1, active compounds read low 1.01 | locus YKR026C, strain gcn3, active compounds read low 1.01 | locus YKR091W, strain srl3, active compounds read low 1 | locus YLL001W, strain dnm1, active compounds read low 0.999 | locus YLL026W, active compounds read low 1 | locus YLL041C, strain sdh2, active compounds read low 1.01 | locus YLR027C, strain aat2, active compounds read low 1.01 | locus YLR039C, strain RIC1, active compounds read low 1.11 | locus YLR058C, strain SHM2, active compounds read low 1.01 | locus YLR102C, strain apc9, active compounds read low 0.992 | locus YLR113W, strain HOG1, active compounds read low 0.986 | locus YLR221C, strain rsa3, active compounds read low 1.01 | locus YLR258W, strain gsy2, active compounds read low 1 | locus YLR262C, strain YPT6 (second series), active compounds read low 1.03 | locus YLR262C, strain YPT6, active compounds read low 1.06 | locus YLR268W, strain sec22, active compounds read low 1.02 | locus YLR320W, strain mms22, active compounds read low 1.03 | locus YLR330W, strain CHS5, active compounds read low 1.01 | locus YLR342W, strain FKS1 (second series), active compounds read low 1.02 | locus YLR342W, strain FKS1, active compounds read low 1.01 | locus YLR357W, strain rsc2, active compounds read low 0.998 | locus YLR370C, strain arc18, active compounds read low 1.01 | locus YLR371W, strain rom2, active compounds read low 1.01 | locus YLR384C, strain iki3, active compounds read low 1.02 | locus YLR418C, strain cdc73, active compounds read low 1.02 | locus YML016C, strain PPZ1, active compounds read low 1 | locus YML032C, strain rad52, active compounds read low 1.01 | locus YML120C, strain ndi1, active compounds read low 1 | locus YML124C, strain tub3, active compounds read low 1 | locus YMR058W, strain fet3, active compounds read low 1.01 | locus YMR078C, strain ctf18, active compounds read low 1.02 | locus YMR125W, strain sto1, active compounds read low 1.01 | locus YMR129W, active compounds read low 1.01 | locus YMR205C, strain PFK2, active compounds read low 1.02 | locus YMR223W, strain ubp8, active compounds read low 1.02 | locus YMR231W, strain pep5, active compounds read low 1.02 | [2] 0.965 | locus YNL067W, strain RPL9B, active compounds read low 1.03 | locus YNL071W, strain lat1, active compounds read low 1.01 | [3] 1.03 | locus YNL183C, strain NPR1, active compounds read low 0.939 | locus YNL209W, strain ssb2, active compounds read low 1.02 | locus YNL233W, strain BNI4, active compounds read low 1.03 | locus YNL248C, strain rpa49, active compounds read low 1.01 | locus YNL250W, strain rad50, active compounds read low 1.01 | locus YNL271C, strain bni1, active compounds read low 0.998 | locus YNL298W, strain CLA4, active compounds read low 0.998 | locus YNL307C, strain MCK1, active compounds read low 1.02 | locus YNL322C, strain KRE1 (second series), active compounds read low 0.996 | locus YNR049C, strain mso1, active compounds read low 0.997 | locus YNR052C, strain pop2, active compounds read low 0.993 | locus YOL006C, strain TOP1, active compounds read low 1.14 | locus YOL012C, strain htz1 0.825 | locus YOL147C, strain pex11, active compounds read low 1 | locus YOR001W, strain rrp6, active compounds read low 1.01 | locus YOR061W, strain CKA2, active compounds read low 1.01 | locus YOR069W, strain VPS5, active compounds read low 1 | locus YOR070C, strain gyp1, active compounds read low 1 | locus YOR080W, strain dia2, active compounds read low 1 | locus YOR083W, strain WHI5, active compounds read low 1.01 | locus YOR106W, strain vam3, active compounds read low 0.998 | locus YOR136W, strain idh2, active compounds read low 1.01 | locus YOR144C, strain elg1, active compounds read low 1 | locus YOR184W, strain ser1, active compounds read low 1.01 | locus YOR231W, strain MKK1, active compounds read low 0.978 | locus YOR265W, strain rbl2, active compounds read low 1 | locus YOR270C, strain vph1, active compounds read low 1.03 | locus YOR290C, strain snf2, active compounds read low 1 | locus YOR316C, strain cot1, active compounds read low 1.01 | locus YPL051W, strain arl3, active compounds read low 1 | locus YPL055C, strain LGE1, active compounds read low 1.02 | locus YPL078C, strain atp4, active compounds read low 1.01 | locus YPL106C, strain sse1, active compounds read low 1.01 | locus YPL240C, strain hsp82, active compounds read low 1 | locus YPL256C, strain CLN2, active compounds read low 0.964 | locus YPR119W, strain clb2, active compounds read low 0.996 | locus YPR141C, strain kar3, active compounds read low 1.01 | locus YPR163C, strain tif3, active compounds read low 1.01 | locus YPR167C, strain met16, active compounds read low 1 | strain wtn01, active compounds read low 1
